Only some compounds are listed: those with a hit (about 5.9% of all), similar ones and a draw of the others.
NR0B1 inh = inhibits human nuclear receptor DAX1; inhibition, % at 6.75 µM; P51843; HEK293 Gal4-DAX1 luciferase reporter, luminescence; actives 0.99% (n = 340,000); AID 504766;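 active = inhibition above the mean over all tested compounds plus 3 SD, cut at about 4.2% in these data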;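 note: inhibition shows as a rise in luminescence from relieved DAX1 repression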
Target sequence (P51843 207-470 limits assumed): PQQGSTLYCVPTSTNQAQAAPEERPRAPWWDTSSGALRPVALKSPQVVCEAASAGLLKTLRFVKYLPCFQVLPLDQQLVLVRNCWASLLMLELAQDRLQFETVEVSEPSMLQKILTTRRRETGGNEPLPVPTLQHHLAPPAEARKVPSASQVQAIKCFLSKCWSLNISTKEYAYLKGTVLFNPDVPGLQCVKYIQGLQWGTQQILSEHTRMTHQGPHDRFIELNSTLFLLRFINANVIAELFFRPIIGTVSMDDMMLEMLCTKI
AHR activator = activates the human aryl hydrocarbon receptor; P35869; AHR-responsive luciferase reporter cells, luminescence; activation, % at 5 µM; actives 2.5% (n = 320,000); in the data active = activation above about 47%
HSF-1 act = increases HSF-1 driven luciferase reporter signal; NIH3T3-HGL HSF-1 luciferase reporter, MG132, 8 h; 100% = twice DMSO control signal; activation, % at 9 µM; actives 1.7% (n = 300,000);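 active = mean replicate activation of at least 50% with a set share of replicates each reaching 50%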
HSP90 inh = HSP90 refolding inhibition in rabbit reticulocyte lysate; luciferase refolding luminescence, 3 h; inhibition, % at 5.6 µM; actives 0.91% (n = 290,000); AID 1789;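 active = inhibition above the screen-wide mean plus 3 SD, computed separately per campaign, cut at about 16% in these data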;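 note: inhibitors lower the luminescence because luciferase stays unfolded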
GAA850 FXN act = activators of GAA850 frataxin (FXN) promoter; HEK293 lucGAA850 FXN promoter luciferase reporter, 24 h; percent of 10 µM SAHA response; activation, % at 6 µM; actives 0.56% (n = 360,000); AID 540364;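 active = activation above the average of all compounds screened plus 3 SD, cutoff fixed separately per campaign, cut at about 7.5% in these data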
HSF1 inhib = HSF1 inhibition. AID 2098. actives 0.77% (n = 300,000). NIH3T3-HGL HSE-luciferase, MG132-induced, luminescence 8 h; stronger effect = lower value. activity change, negative = inhibition, % at 7.5 µM (by protocol);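 active = more than half of replicate wells show activity change below -50%, luminescence cut by over half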;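 note: luciferase reports HSF-1 transcriptional activity via heat shock element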
GAA30 counter = GAA30 FXN promoter activation counter-screen. shares compounds with GAA850 FXN act. HEK293 lucGAA30 FXN promoter luciferase, 24 h; DMSO = 0%, 5 µM ipriflavone = 100%. activation, % at 6 µM. actives 66% (n = 1,900);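 active = mean activation above the mean of solvent-only control wells plus 3 SD, cut at about 22% in these data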;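 note: counterscreen of GAA850 promoter hits where activity marks nonselective or luminescence artifacts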
GAA850 confirm = GAA850 FXN promoter activation confirmation | actives 86% (n = 1,900) | activation, % at 6 µM | AID 588351 | HEK293 lucGAA850 FXN promoter luciferase reporter, 24 h; 100% = activation by SAHA | shares compounds with GAA850 FXN act;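 active = mean activation above a set limit taken from the primary screen, cut at about 8% in these data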
Each line names hits and unclear results; the compound was inactive in the other large screens (follow-up assays come after a bar, where shown).

O=C(Nc1ccc2c(c1)OCO2)Nc1ccccc1F	none
CC[C@@]12C(=O)N(c3cccc(Br)c3)C(=O)N1[C@H](c1ccc(F)cc1)[C@@H]1C(=O)N(C3CCCCC3)C(=O)[C@@H]12	GAA850 FXN act 8.4 (no result: HSP90 inh) | GAA30 counter inactive | GAA850 confirm 12
Cc1ccc2nc(-c3ccc(SCC(=O)O)nc3)[nH]c2c1	none
CC1=CC(=O)N(c2cccc3c(N4C(=O)C=C(C)C4=O)cccc23)C1=O	GAA850 FXN act 9.2 (no result: AHR activator, HSF-1 act, HSP90 inh, HSF1 inhib) | GAA30 counter inactive | GAA850 confirm 26
CC(C)OCCCNC(=O)CCC(=O)NNc1nc2ccccc2c2nc(-c3ccccc3)nn12	none
CS(=O)(=O)Nc1ccc2c(c1)ncn2CCc1ccccc1	none
CCCN=Cc1sc2ccc(OCC)cc2c1O	none
Cc1nc2cnccc2n1C	none
O=C(COC(=O)CNS(=O)(=O)c1cccc(F)c1)NCCc1ccccc1	none (no result: AHR activator, HSF-1 act, HSP90 inh, HSF1 inhib)
CCOC(=O)c1cc(C)nnc1C(=O)OCC	none (no result: AHR activator, HSF-1 act, HSP90 inh, HSF1 inhib)
CCOc1nc(C)ccc1-c1noc(-c2ccco2)n1	GAA850 FXN act 7.7 | GAA30 counter 53 | GAA850 confirm 18
CC1CC(=O)NN=C1c1ccc(N(C)C)c([N+](=O)[O-])c1 (stereo not given)	GAA850 FXN act 7.8 | GAA30 counter 25.6 | GAA850 confirm 21.8
COC(=O)c1c(NC(=O)CN2CCC3(O)CCCCC3C2c2cc(OC)ccc2OC)sc(C)c1C (stereo not given)	GAA850 FXN act 12 | GAA30 counter inactive | GAA850 confirm 9.9
CCOC(=O)N1C(=O)NC(=O)C1c1ccccc1 (stereo not given)	none (no result: AHR activator, HSF-1 act, HSP90 inh, HSF1 inhib)
CCOc1ccc(NC(=O)CSc2nnc(C3CC3)n2C)cc1S(=O)(=O)N1CCCCC1	none (no result: HSF-1 act, HSP90 inh, HSF1 inhib)
O=C(Cc1ccccc1)Nc1ccc(NC(=O)c2ccco2)cc1	GAA850 FXN act 7.9 | GAA30 counter 48 | GAA850 confirm 22
COc1ccc(/C=C/S(=O)(=O)NCc2ccccc2)cc1OC	GAA850 FXN act 7.8 | GAA30 counter inactive | GAA850 confirm 8.2
O=[N+]([O-])c1cccc2nc(-c3ccccc3)c(-c3ccccc3)nc12	none

Source: PubChem BioAssay
